Test results as given in PubChem BioAssay (NCATS).
Inconclusive results are not listed. Where a call stands in place of a potency, no number is given. A number with no mark means an inactive call. Calls of active or inactive are those of the source. Calls follow the shape of the dose curve; as a rule, active = well fitted curve in the direction sought with a large enough effect; inconclusive = small, poorly fitted or top-dose-only effect, or another doubt; inactive = no such curve, though single readings can be large; an effect the other way counts as inactive or inconclusive.

Legend:
Furin (Homo sapiens) = Furin (Homo sapiens) (UniProt P09958); test: Furin counterscreen qHTS for Zika virus inhibitors (AID 1347149); also: nearly all actives have a fitted effect of over 70% in size; also: potency is read from the fitted curve at half-maximal effect
Summary of the method: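 Fluorogenic cleavage of BOC-RVRR-AMC (2 microM final, Km ~15 µM) was monitored (ex 340, em 450 nm) at 37C after 15 min RT preincubation of 5 nM furin with compounds in HEPES pH 7.0 buffer with CaCl2 and Triton X-100. Percent inhibition was fitted to a 4-parameter Hill curve.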

[1] = test system: Zika virus NS2B-NS3 protease (unlinked complex); test: Confirmatory screen GU AMC qHTS for Zika virus inhibitors (AID 1347153); also: nearly all actives have a fitted effect of over 70% in size;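 as to potency: enzyme at 25 nM with substrate at 10 µM below its Km of 18.3 µM; potency is read from the fitted curve at half-maximal effect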
Summary of the method: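 Noncovalent NS2B hydrophilic domain/NS3 protease complex (25 nM) in 10 mM Tris-HCl pH 8.0, 0.01% Tween 20 was preincubated 15 min at room temperature with compounds. Then 10 µM AMC substrate (Km 18.3 µM) was added; fluorescence was read over 15 min and fitted to a 4-parameter Hill equation.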

[2] = test system: Zika virus NS2B-NS3 protease (linked); test: 384 well plate NINDS AMC confirmatory qHTS for Zika virus inhibitors (AID 1347163);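 also: linked protease at 5 30 or 60 nM final depending on run; fluorescence of AMC released from Ac-VKTGKR-AMC peptide cleaved by the protease; top concentration of the series differs between compounds; nearly all actives have a fitted effect of over 50% in size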
Summary of the method: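 Linked protease 5/30/60 nM final; cpds up to 1 mM final, ~15 min preinc. Substrate Ac-VKTGKR-AMC 30 microM final. RT, dark, 25 min; FI ex 355/em 460; normalized to no-enzyme/no-inhibitor ctrls.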

[3] = test system: Zika virus NS2B-NS3 protease (linked construct); test: 384 well plate NINDS Rhodamine confirmatory qHTS for Zika virus inhibitors (AID 1347164);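 also: fluorescence from protease cleavage of Ac-LKRR-rhodamine 110 substrate; potency is read from the fitted curve at half-maximal effect; nearly all actives have a fitted effect of over 65% in size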
Summary of the method: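 Enzyme (final 5/30/60 nM) + cpd (DMSO), ~15 min; add Ac-LKRR-Rd 10 microM final; 25 min RT, dark; FI ex 485/em 538; normalized to no-enzyme, no-inhibitor ctrls; aprotinin intraplate ctrl.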

[4] = Tertiary RLuc qRT-PCR qHTS assay for Zika virus inhibitors (AID 1347169); also: top concentration of the series differs between compounds; nearly all actives have a fitted effect of over 55% in size
Summary of the method: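 Vero, 1,000 cells/well, o/n 37 C; cpd pinned in DMSO; ZIKV-RLuc Cambodian, MOI 1-2, 48-72 h 37 C; live-cell RLuc substrate, lum read at 1-1.5 h.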

[5] = Vero cells viability qHTS for Zika virus inhibitors (AID 1347167)
Summary of the method: (§1)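 Counter-screen for cytotoxicity of hits from NS2B-NS3 protease qHTS. Overnight-attached cells (2.5 x 10^5 cells/mL, DMEM/4% FBS) were dosed in titration, incubated 24 to 48 hours, then assayed by CellTiter Glo.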

[6] = HepG2 cells viability qHTS for Zika virus inhibitors (AID 1347168)
Summary of the method: as §1

[7] = test system: Zika virus NS2B-NS3 protease (linked construct); test: Confirmatory screen NINDS AMC qHTS for Zika virus inhibitors (AID 1347152);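 also: AMC fluorescence gain from cleaved Bz-Nle-KRR-AMC substrate over 15 min; top concentration of the series differs between compounds; nearly all actives have a fitted effect of over 70% in size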
Summary of the method: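 Enzyme (1 nM, linked construct) was preincubated with compound for 15 minutes at room temperature in 10 mM Tris-HCl pH 8.0 with 0.01% Tween 20. Bz-Nle-Lys-Arg-Arg-AMC was then added to 10 microM, and AMC fluorescence was recorded immediately and after 15 minutes.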

Furin (Homo sapiens), sequence (P09958 whole entry, looked up): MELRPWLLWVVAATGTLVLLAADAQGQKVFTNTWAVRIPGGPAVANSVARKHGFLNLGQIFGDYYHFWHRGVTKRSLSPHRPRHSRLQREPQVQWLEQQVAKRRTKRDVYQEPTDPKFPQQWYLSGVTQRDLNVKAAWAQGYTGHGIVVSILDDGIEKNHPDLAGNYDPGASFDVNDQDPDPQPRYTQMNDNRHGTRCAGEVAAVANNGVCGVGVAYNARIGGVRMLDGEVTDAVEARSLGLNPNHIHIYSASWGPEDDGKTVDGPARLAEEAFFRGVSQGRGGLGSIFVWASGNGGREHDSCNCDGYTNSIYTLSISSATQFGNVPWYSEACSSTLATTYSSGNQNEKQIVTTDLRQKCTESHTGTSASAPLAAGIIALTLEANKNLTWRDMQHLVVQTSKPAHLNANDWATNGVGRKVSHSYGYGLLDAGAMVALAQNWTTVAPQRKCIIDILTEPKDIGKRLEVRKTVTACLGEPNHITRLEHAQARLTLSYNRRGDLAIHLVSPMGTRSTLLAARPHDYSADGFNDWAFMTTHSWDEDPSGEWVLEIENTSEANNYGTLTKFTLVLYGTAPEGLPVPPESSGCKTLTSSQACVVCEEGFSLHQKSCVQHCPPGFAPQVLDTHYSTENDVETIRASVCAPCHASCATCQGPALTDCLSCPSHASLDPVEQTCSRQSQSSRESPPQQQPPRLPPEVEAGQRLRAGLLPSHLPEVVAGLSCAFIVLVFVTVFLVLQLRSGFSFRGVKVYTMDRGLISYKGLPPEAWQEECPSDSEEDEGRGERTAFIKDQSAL

Structure (SMILES): O=C(O)COc1ccc(-c2nccc3c2C(=O)N(Cc2cccc(C(F)(F)F)c2)CC(CNC(=O)c2cccc(Cl)c2)O3)cc1 (centres undefined)
- Potency (Furin (Homo sapiens)): inactive
- Potency [1]: 49.4 µM (active)
- Potency [2]: inactive
- Potency [3]: 22.4 µM (active)
- Potency [4]: inactive

Structure (SMILES): COc1ccc(-c2nc3cc(F)ccc3s2)cc1OC
- Potency (Furin (Homo sapiens)): 3.43 µM (active)
- activity, negative = inhibition [1]: -4.14% [at 5.51 µM]
- activity change, negative = cytotoxicity [5]: -2.06% [at 4.93 µM]
- activity change, negative = cytotoxicity [6]: 0.919% [at 4.93 µM]
- Potency [4]: inactive

Structure (SMILES): N#C/C(=C\c1ccc(Br)cc1)c1nc(-c2cc3cc(Br)ccc3oc2=O)cs1
- Potency (Furin (Homo sapiens)): inactive
- Potency [7]: inactive
- Potency [1]: inactive
- Potency [4]: inactive
